Molecules are shown by their SMILES. Values joined by “and” are separate entries in the source; they are usually repeats but may differ in a detail not shown here. Equal values may be shown once. Inconclusive results are not listed. More than one record can exist for a structure, and the calls need not agree. Active and inactive are the calls of the source. Unless noted, calls follow the shape of the dose curve; as a rule, active = well fitted curve in the direction sought with a large enough effect; inconclusive = small, poorly fitted or top-dose-only effect, or another doubt; inactive = no such curve, though single readings can be large; an effect the other way counts as inactive or inconclusive.

These results are taken from PubChem BioAssay (NCATS).

The nature of assay [1]: Identifying Small Molecule Inhibitors of Pancreatic Cancer Stem Cells (A278, Adherent) (AID 1259361).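 Also: viability read after 48 h compound exposure; nearly all actives have a fitted effect of over 35% in size.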 The essentials: (§1)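 Monolayer and spheroid cultures are compared. Spheroids form over 14 days in stem cell medium on hydrogel-coated low-attachment plates, then are exposed to compound for 48 h before CellTiter-Glo luminescence.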
The nature of assay [2]: P-glycoprotein substrates identified in KB-8-5-11 adenocarcinoma cell line, qHTS therapeutic library screen (AID 1346987). Also: nearly all actives have a fitted effect of over 65% in size. Also: potency is read from the fitted curve at half-maximal effect. The essentials:
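Steps: plate 500 KB-8-5-11 cells/well in DMEM + 10% FCS (colchicine removed); pin compounds in dose-response; incubate 72 h, 37 degree C, 5% CO2; add CellTiter-Glo, 5 min; read luminescence.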

A short description of assay [3]: qHTS of pediatric cancer cell lines to identify multiple opportunities for drug repurposing: Primary screen for TC32 cells (AID 1347089). Also: nearly all actives have a fitted effect of over 60% in size. Also: potency is read from the fitted curve at half-maximal effect. The essentials:
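qHTS, TC32, 48 h drug treatment, CellTiter-Glo luminescence as a proxy for metabolically active cells; primary top concentration 46 µM (MIPE 11-pt, NPC 8-pt); confirmatory 11-pt.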
(In general: qHTS replaces the single test concentration by a dilution series.)

A short description of assay [4]: qHTS of pediatric cancer cell lines to identify multiple opportunities for drug repurposing: Primary screen for DAOY cells (AID 1347090). Also: potency is read from the fitted curve at half-maximal effect; nearly all actives have a fitted effect of over 55% in size. The essentials: (§2)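 Viability measured as metabolically active cells via CellTiter-Glo luminescence following 48 hours of compound exposure, 11-point dilutions in confirmatory testing. 500-1,000 cells/well plated 5 hours before dosing; controls were DMSO and 2.3 µM bortezomib.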

The nature of assay [5]: qHTS of pediatric cancer cell lines to identify multiple opportunities for drug repurposing: Primary screen for SJ-GBM2 cells (AID 1347091). Also: potency is read from the fitted curve at half-maximal effect. The essentials: as §2
Assay [6] in a line: qHTS of pediatric cancer cell lines to identify multiple opportunities for drug repurposing: Primary screen for A673 cells (AID 1347092). Also: potency is read from the fitted curve at half-maximal effect; nearly all actives have a fitted effect of over 45% in size. The essentials: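 Luminescence from CellTiter-Glo, taken after 15 min at room temperature, served as the proxy for metabolically active cells following 48 h treatment. Both potency and efficacy were taken from curves fitted to the titration data.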

A short description of assay [7]: qHTS of pediatric cancer cell lines to identify multiple opportunities for drug repurposing: Primary screen for BT-37 cells (AID 1347094). Also: potency is read from the fitted curve at half-maximal effect. The essentials:
(§3)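 Following a 5-hour attachment period, cells at 500-1,000/well received compounds and were cultured for 48 hours. CellTiter-Glo was added and luminescence read to estimate viable, metabolically active cells.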

A short description of assay [8]: qHTS of pediatric cancer cell lines to identify multiple opportunities for drug repurposing: Primary screen for NB-EBc1 cells (AID 1347095). Also: potency is read from the fitted curve at half-maximal effect. The essentials:
as §3

The nature of assay [9]: Identifying Small Molecule Inhibitors of Pancreatic Cancer Stem Cells (SN12C, Spheroid) (AID 1259360). As to conditions: Potency: SN12C spheroid viability. The essentials: as §1
The nature of assay [10]: qHTS of pediatric cancer cell lines to identify multiple opportunities for drug repurposing: Primary screen for SK-N-MC cells (AID 1347093). Also: potency is read from the fitted curve at half-maximal effect. The essentials: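 Metabolically active cells were quantified by ATP-dependent luminescence (CellTiter-Glo, 15 min at room temperature) following 48 h treatment. Cells had been plated at 500-1,000 per well and settled for 5 h beforehand.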

For assay [11], the target named is Atrial natriuretic peptide receptor 1 (Homo sapiens) (UniProt P16066). Description: Natriuretic polypeptide receptor (hNpr1) antagonism - Pilot screen (AID 1347049; calls by dose curve;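 also: agonist-evoked cGMP luminescence read 20 min after hNppA addition; series mostly up to about 58 µM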). The essentials:
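HEK293 cells expressing hNpr1 and GloSensor cGMP luciferase, 1500/well, loaded with 2% GloSensor reagent 2 h, compound 30 min at room temperature; luminescence read before and 20 min after 0.1 nM hNppA stimulation.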

The target in assay [12] is Atrial natriuretic peptide receptor 2 (Homo sapiens) (UniProt P20594). Description: Natriuretic polypeptide receptor (hNpr2) antagonism - Pilot subtype selectivity assay (AID 1347050; calls by dose curve). The essentials:
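HEK293 cells expressing hNpr2 and a GloSensor cGMP luciferase sensor, 1500/well, preloaded 2 h with 2% GloSensor reagent, compound 30 min, then 1 nM hNppC for 20 min. Antagonism from luminescence after versus baseline pre-read; LOPAC in 1:5 titrations.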

A short description of assay [13]: NS1 protein of Zika virus - qHTS assay to identify small molecule inhibitors in human HEK 293 cells (AID 1347053). Also: series mostly up to about 46 µM; nearly all actives have a fitted effect of over 55% in size. The essentials:
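HEK 293; 20 h pre-culture, 37 C/5% CO2; cpd 1 h pre-infection; ZIKV MR766, MOI = 0.5, 24 h, 37 C; TR-FRET NS1 readout (two anti-NS1 Abs); norm. to no-virus vs infected.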

Assay [14] is described as follows: P-glycoprotein substrates identified in KB-3-1 adenocarcinoma cell line, qHTS therapeutic library screen (AID 1346986).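 Also: potency is read from the fitted curve at half-maximal effect; potency is for cytotoxicity meaning loss of cell viability; nearly all actives have a fitted effect of over 60% in size.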 The essentials:
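KB-3-1 parental and colchicine-selected P-gp-overexpressing KB-8-5-11 cells (colchicine omitted during assay), 500 cells/well, dosed in dose-response for 72 h at 37 °C; CellTiter-Glo luminescence. Cytotoxic: curve class -1.1 to -2.4, max response >50%, AC50 < 10 uM.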

A short description of assay [15]: Identifying Small Molecule Inhibitors of Pancreatic Cancer Stem Cells (Panc1, Adherent) (AID 1259362). Also: potency is read from the fitted curve at half-maximal effect. As to conditions: Potency: viability. The essentials:
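After a 4 h attachment period, compounds were pinned into wells and cultures held 48 h under standard incubator conditions. Viability was then measured as CellTiter-Glo luminescence following 10 min at room temperature.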

Atrial natriuretic peptide receptor 2 (Homo sapiens), sequence (P20594 whole entry, looked up): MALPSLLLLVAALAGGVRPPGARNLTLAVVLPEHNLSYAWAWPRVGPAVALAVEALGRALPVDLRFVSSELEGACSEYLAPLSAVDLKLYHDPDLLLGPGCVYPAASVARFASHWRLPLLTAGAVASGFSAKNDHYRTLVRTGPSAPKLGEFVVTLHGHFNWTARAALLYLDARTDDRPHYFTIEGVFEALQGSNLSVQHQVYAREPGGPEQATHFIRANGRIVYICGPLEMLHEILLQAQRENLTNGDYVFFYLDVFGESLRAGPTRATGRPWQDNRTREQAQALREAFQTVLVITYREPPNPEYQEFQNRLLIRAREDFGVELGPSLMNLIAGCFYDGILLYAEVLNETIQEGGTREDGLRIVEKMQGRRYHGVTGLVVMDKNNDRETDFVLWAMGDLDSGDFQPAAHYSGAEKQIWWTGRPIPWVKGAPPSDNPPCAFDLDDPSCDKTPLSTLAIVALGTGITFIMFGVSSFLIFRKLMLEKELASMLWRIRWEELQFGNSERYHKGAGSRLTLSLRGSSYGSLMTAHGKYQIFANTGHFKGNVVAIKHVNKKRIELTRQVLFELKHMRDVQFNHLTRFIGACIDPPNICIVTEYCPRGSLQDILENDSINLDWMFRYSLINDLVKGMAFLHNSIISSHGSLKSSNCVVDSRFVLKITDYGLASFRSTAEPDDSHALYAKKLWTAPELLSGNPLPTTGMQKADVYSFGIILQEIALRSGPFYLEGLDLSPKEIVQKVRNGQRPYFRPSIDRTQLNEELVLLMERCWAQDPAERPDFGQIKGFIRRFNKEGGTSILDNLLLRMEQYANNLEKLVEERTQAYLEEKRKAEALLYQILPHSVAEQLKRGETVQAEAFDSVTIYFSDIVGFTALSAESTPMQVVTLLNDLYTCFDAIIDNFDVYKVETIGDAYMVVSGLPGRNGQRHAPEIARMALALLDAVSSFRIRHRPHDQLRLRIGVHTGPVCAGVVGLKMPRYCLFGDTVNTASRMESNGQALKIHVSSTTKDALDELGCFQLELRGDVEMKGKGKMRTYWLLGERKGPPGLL
Atrial natriuretic peptide receptor 1 (Homo sapiens), sequence (P16066 whole entry, looked up): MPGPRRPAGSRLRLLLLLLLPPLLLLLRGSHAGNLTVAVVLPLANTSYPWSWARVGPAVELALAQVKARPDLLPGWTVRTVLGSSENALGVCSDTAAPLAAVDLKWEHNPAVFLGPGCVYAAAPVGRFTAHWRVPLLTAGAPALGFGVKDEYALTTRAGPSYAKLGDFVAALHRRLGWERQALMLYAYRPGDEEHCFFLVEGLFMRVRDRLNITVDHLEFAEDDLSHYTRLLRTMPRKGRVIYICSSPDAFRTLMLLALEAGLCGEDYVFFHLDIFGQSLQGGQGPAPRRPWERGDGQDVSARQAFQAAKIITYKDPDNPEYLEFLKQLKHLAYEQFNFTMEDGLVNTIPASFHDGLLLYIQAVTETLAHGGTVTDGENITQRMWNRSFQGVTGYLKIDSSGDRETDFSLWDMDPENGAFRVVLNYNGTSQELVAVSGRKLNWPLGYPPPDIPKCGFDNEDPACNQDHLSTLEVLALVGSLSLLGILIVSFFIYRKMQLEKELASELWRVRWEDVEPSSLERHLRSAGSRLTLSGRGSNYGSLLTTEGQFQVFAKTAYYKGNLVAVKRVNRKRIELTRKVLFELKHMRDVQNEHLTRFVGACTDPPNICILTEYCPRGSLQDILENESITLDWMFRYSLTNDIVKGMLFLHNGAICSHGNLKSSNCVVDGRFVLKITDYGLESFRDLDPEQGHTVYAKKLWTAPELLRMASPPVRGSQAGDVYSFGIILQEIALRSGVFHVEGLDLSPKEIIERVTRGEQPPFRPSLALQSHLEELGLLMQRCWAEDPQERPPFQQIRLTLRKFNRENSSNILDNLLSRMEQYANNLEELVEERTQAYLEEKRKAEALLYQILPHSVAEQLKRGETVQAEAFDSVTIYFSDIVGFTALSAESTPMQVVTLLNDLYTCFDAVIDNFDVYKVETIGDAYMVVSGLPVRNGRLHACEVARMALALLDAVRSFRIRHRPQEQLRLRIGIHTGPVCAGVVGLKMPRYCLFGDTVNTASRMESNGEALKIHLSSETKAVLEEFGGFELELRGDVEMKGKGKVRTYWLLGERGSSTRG

Take `COc1cc(=C2C=c3ccccc3=N2)[nH]c1=Cc1[nH]c(C)cc1C`: the IC50 (viability decrease) in assay [1] is 14.8 µM (active). Besides, the Potency is 2.96 µM (active) in [2]; 14.8 µM (active) in assay [4]; 1.18 µM (active) in [5]; 4.69 µM (active) in [6]; 7.69 µM (active) in [7]; 0.743 µM (active) in assay [8]. Further, the Potency result in [3] is “inactive”.

On to `COc1ccc2c(c1)CC[C@@H](CN(C)CC(=O)O)[C@H]2c1ccccc1`, for which the Potency result in [9] is “inactive”. For the same compound, the Potency was 3.7 µM (active) in assay [3]; 2.96 µM (active) in [4]; 1.18 µM (active) in assay [5]; 1.18 µM (active) in assay [10]; 6.11 µM (active) in assay [7]; 0.662 µM (active) in assay [8].

As to `CC[C@H](CO)Nc1nc(NCc2ccccc2)c2ncn(C(C)C)c2n1`, in [1], the IC50 (viability decrease) is 18.7 µM (active). For the same compound, the Potency is 18.7 µM (active) in [2]; 23.5 µM (active) in assay [4]; 16.6 µM (active) in [5]; 18.7 µM (active) in assay [6]; 27.3 µM (active) in [7]. The Potency result in [11], in assay [13] and in assay [3] was “inactive” each time. Also, the outcome in assay [12] was inactive.

Consider `COc1cc2c(Oc3ccc(-c4cnc(Nc5ccc(F)cc5)n(C)c4=O)cc3F)ccnc2cc1OCCCN1CCOCC1`, for which the IC50 (viability decrease) in [1] is 3.72 µM (active). Also, the Potency was 13.2 µM (active) in assay [2]; 11.7 µM (active) in assay [3]; 18.7 µM (active) in assay [4]; 0.526 µM (active) in [5]; 5.9 µM (active) in [6]; 0.833 µM (active) in assay [10]. Besides, the Potency was 24.3 µM (active) in [7] and 3.32 µM (active) in [8].

Regarding `N#CCNC(=O)c1ccc(-c2ccnc(Nc3ccc(N4CCOCC4)cc3)n2)cc1`, the IC50 (viability decrease) in assay [1] is 13.2 µM (active). Also, the Potency in [14] was 3.66 µM (active); in [2] it was 8.33 µM (active) and 5.8 µM (active); in assay [4], 14.8 µM (active); in assay [5], 13.2 µM (active); in assay [6], 7.43 µM (active); in assay [10], 4.69 µM (active). In addition, in assay [7], the Potency was 21.7 µM (active).

`O=C(NCCCNc1nc(Nc2cccc(NC(=O)N3CCCC3)c2)ncc1I)c1cccs1`: the IC50 (viability decrease) in assay [1] is 6.62 µM (active) and 14.8 µM (active). Also, the Potency in [15] was 11.8 µM (active) and 16.6 µM (active); in assay [14] it was 11.6 µM (active); in [2], 16.6 µM (active); in [3] it was 2.62 µM (active); in assay [4], 14.8 µM (active); in assay [5], 2.96 µM (active). Besides, the Potency in assay [6] was 7.43 µM (active); in [10] it was 1.32 µM (active); in [8] it was 23.5 µM (active).

`O=C(O)c1ccc2c(c1)nc(Nc1cccc(Cl)c1)c1ccncc12`: the IC50 (viability decrease) in assay [1] was 16.6 µM (active). In addition, the Potency in [14] was 5.8 µM (active); in assay [2], “inactive and 14.6 µM (active)”; in assay [4], 4.69 µM (active); in assay [5], 7.43 µM (active); in [10] it was 0.935 µM (active); in [7] it was 7.69 µM (active). In addition, the Potency in [8] is 2.35 µM (active). Moreover, in [3], the Potency result is “inactive”.

For the compound `Cn1cncc1[C@@](N)(c1ccc(Cl)cc1)c1ccc2c(c1)c(-c1cccc(Cl)c1)cc(=O)n2C`, the IC50 (viability decrease) in assay [1] was 23.5 µM (active). For the same compound, the Potency is 3.72 µM (active) in [2], 14.8 µM (active) in assay [4], 21.7 µM (active) in assay [7] and 11.8 µM (active) in [8].

Regarding `C#Cc1cccc(Nc2ncnc3cc(OC)c(OCCCCCCC(=O)NO)cc23)c1`, in [1], the IC50 (viability decrease) is 1.18 µM (active). For the same compound, the Potency in [2] is 10.5 µM (active) and 14.6 µM (active); in assay [3], 5.23 µM (active); in assay [4], 0.059 µM (active); in [6], 0.0093 µM (active); in assay [7], 0.611 µM (active); in [8], 0.148 µM (active). In assay [13], the Potency entry was “inactive”.
